The source of these data is PubChem BioAssay (EPA / NIEHS).

What is called AC50 is the midpoint of the concentration-response curve, whichever way the signal moves.

Read-out in assay [1]: Interleukin-6 (IL6), IL6 (gene 3569)
Nature of the assay: BSK_CASM3C_IL6: BioMAP Diversity Plus: CASM3C Assay for Interleukin-6 (IL6) Biomarker Activity for (AID 2283040). Conditions: primary human coronary artery smooth muscle cells; actives raise or lower the signal.

Read-out in assay [2]: Tissue plasminogen activator (tPA), PLAT (gene 5327)
Nature of the assay: BSK_BE3C_tPA: BioMAP Diversity Plus: BE3C Assay for Tissue plasminogen activator (tPA) Biomarker Activity (AID 2283041).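 On outcome: tPA level quantified by ELISA one day after compound addition.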 As to conditions: primary human bronchial epithelial cells; actives raise or lower the signal. A digest of the protocol:
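Gain- or loss-of-signal in tPA, measured by ELISA, derived by bidirectional fitting against DMSO. Cells: human primary bronchial epithelial; read at 24 h after chemical dosing.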

Read-out in assay [3]: Interleukin-8 (IL8), CXCL8 (gene 3576)
Nature of the assay: BSK_CASM3C_IL8: BioMAP Diversity Plus: CASM3C Assay for Interleukin-8 (IL8) Biomarker Activity (AID 2283042).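 Further: IL-8 protein level quantified by ELISA.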 Conditions: primary human coronary artery smooth muscle cells; actives raise or lower the signal.

Read-out in assay [4]: Human Leukocyte Antigen - DR isotype (HLADR), HLA-DRA (gene 3122)
Nature of the assay: BSK_CASM3C_HLADR: BioMAP Diversity Plus: CASM3C Assay for Human Leukocyte Antigen - DR isotype (HLADR) Biomarker Activity (AID 2283043).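 Further: cell-surface HLA-DR protein level quantified by ELISA.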 As to conditions: primary human coronary artery smooth muscle cells; actives raise or lower the signal.

Read-out in assay [5]: Macrophage colony-stimulating factor (MCSF), CSF1 (gene 1435)
Nature of the assay: BSK_CASM3C_MCSF: BioMAP Diversity Plus: CASM3C Assay for Macrophage colony-stimulating factor (MCSF) Biomarker Activity (AID 2283044).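 Further: M-CSF protein amount quantified by ELISA after 24 h exposure.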 As to conditions: primary human coronary artery smooth muscle cells; actives raise or lower the signal.

Read-out in assay [6]: Low-density lipoprotein receptor (LDLR), LDLR (gene 3949)
Nature of the assay: BSK_CASM3C_LDLR: BioMAP Diversity Plus: CASM3C Assay for Low-density lipoprotein receptor (LDLR) Biomarker Activity (AID 2283045).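 Further: LDLR protein level on the cell surface quantified by ELISA.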 As to conditions: primary human coronary artery smooth muscle cells; actives raise or lower the signal.

Read-out in assay [7]: Monocyte Chemoattractant Protein-1 (MCP1), CCL2 (gene 6347)
Nature of the assay: BSK_CASM3C_MCP1: BioMAP Diversity Plus: CASM3C Assay for Monocyte Chemoattractant Protein-1 (MCP1) Biomarker Activity (AID 2283046).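 Further: MCP-1 level quantified by ELISA 24 h after dosing.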 As to conditions: primary human coronary artery smooth muscle cells; actives raise or lower the signal.

A short description of assay [8]: BSK_CASM3C_Proliferation: Cell Proliferation Assessment in the BioMAP Diversity Plus: CASM3C Assay (AID 2283047).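 Further: sulforhodamine B total protein stain as relative cell number at 560 nm; sub-confluent cells exposed 48 h before staining; fitted both ways against DMSO so gain or loss of cell number.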 Conditions: primary human coronary artery smooth muscle cells.
Read-out in assay [9]: Monokine induced gamma interferon (MIG), CXCL9 (gene 4283)
Nature of the assay: BSK_CASM3C_MIG: BioMAP Diversity Plus: CASM3C Assay for Monokine induced gamma interferon (MIG) Biomarker Activity (AID 2283048).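 Further: MIG protein level measured by ELISA.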 As to conditions: primary human coronary artery smooth muscle cells; actives raise or lower the signal.

Read-out in assay [10]: serum amyloid A (SAA), SAA1 (gene 6288)
Nature of the assay: BSK_CASM3C_SAA: BioMAP Diversity Plus: CASM3C Assay for serum amyloid A (SAA) Biomarker Activity (AID 2283049).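 Further: SAA protein level quantified by ELISA.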 Conditions: primary human coronary artery smooth muscle cells; actives raise or lower the signal.

The nature of assay [11]: BSK_CASM3C_SRB: Viability Assessment in the BioMAP Diversity Plus: CASM3C Assay (AID 2283050).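 Further: cells exposed to compound for 24 h.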 As to conditions: primary human coronary artery smooth muscle cells.
Read-out in assay [12]: Thrombomodulin, THBD (gene 7056)
Nature of the assay: BSK_CASM3C_Thrombomodulin: BioMAP Diversity Plus: CASM3C Assay for Thrombomodulin Biomarker Activity (AID 2283051).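 Further: thrombomodulin protein level measured by ELISA 24 h after dosing.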 As to conditions: primary human coronary artery smooth muscle cells; actives raise or lower the signal.

Read-out in assay [13]: Tissue Factor, F3 (gene 2152)
Nature of the assay: BSK_CASM3C_TissueFactor: BioMAP Diversity Plus: CASM3C Assay for Tissue Factor Biomarker Activity (AID 2283052).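 Further: cell surface tissue factor protein level read by ELISA.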 As to conditions: primary human coronary artery smooth muscle cells; actives raise or lower the signal.

Read-out in assay [14]: Urokinase-type plasminogen activator receptor (uPAR), PLAUR (gene 5329)
Nature of the assay: BSK_CASM3C_uPAR: BioMAP Diversity Plus: CASM3C Assay for Urokinase-type plasminogen activator receptor (uPAR) Biomarker Activity (AID 2283054).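 Further: cell-surface uPAR protein level quantified by ELISA.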 As to conditions: primary human coronary artery smooth muscle cells; actives raise or lower the signal.

Read-out in assay [15]: Vascular cell adhesion molecule 1 (VCAM1), VCAM1 (gene 7412)
Nature of the assay: BSK_CASM3C_VCAM1: BioMAP Diversity Plus: CASM3C Assay for Vascular cell adhesion molecule 1 (VCAM1) Biomarker Activity (AID 2283055).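 Further: VCAM-1 protein level quantified by ELISA on the cells.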 Conditions: primary human coronary artery smooth muscle cells; actives raise or lower the signal.

Read-out in assay [16]: Collagen III, COL3A1 (gene 1281)
Nature of the assay: BSK_hDFCGF_CollagenIII: BioMAP Diversity Plus: hDFCGF Assay for Collagen III Biomarker Activity (AID 2283056). Conditions: primary human foreskin fibroblasts; actives raise or lower the signal. A digest of the protocol:
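Human foreskin fibroblast primary cultures sampled 24 h after dosing; Collagen III quantified by ELISA. Signal fitted bidirectionally against DMSO baseline.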

Read-out in assay [17]: Epidermal growth factor receptor (EGFR), EGFR (gene 1956)
Nature of the assay: BSK_hDFCGF_EGFR: BioMAP Diversity Plus: hDFCGF Assay for Epidermal growth factor receptor (EGFR) Biomarker Activity (AID 2283057). As to conditions: primary human foreskin fibroblasts; actives raise or lower the signal. A digest of the protocol:
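Dosing human primary skin fibroblasts, then measuring surface EGFR by ELISA at 24 h, gives the endpoint; gains and losses relative to DMSO were fitted in both directions.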

Read-out in assay [18]: Interleukin-8 (IL8), CXCL8 (gene 3576)
Nature of the assay: BSK_hDFCGF_IL8: BioMAP Diversity Plus: hDFCGF Assay for Interleukin-8 (IL8) Biomarker Activity (AID 2283058). Conditions: primary human foreskin fibroblasts; actives raise or lower the signal. The method, boiled down: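 Primary human foreskin fibroblasts (hDFCGF system) dosed with chemical; IL-8 measured by ELISA 24 hours later. Bidirectional curve fitting relative to DMSO baseline; cytotoxicity tracked in parallel cultures by SRB total protein staining.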

Assay [19] in a line: BSK_hDFCGF_Proliferation: Cell Proliferation Assessment in the BioMAP Diversity Plus: hDFCGF Assay (AID 2283059).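 Further: curves fitted for both rise and fall of signal versus DMSO baseline.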 As to conditions: primary human foreskin fibroblasts. A digest of the protocol: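 Total protein read at 560 nm after 0.1% SRB staining of TCA-fixed human skin fibroblasts, […]. Activity is fitted in both directions relative to DMSO as baseline.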

Read-out in assay [20]: Interferon-gamma inducible Protein 10 (IP10), CXCL10 (gene 3627)
Nature of the assay: BSK_hDFCGF_IP10: BioMAP Diversity Plus: hDFCGF Assay for Interferon-gamma inducible Protein 10 (IP10) Biomarker Activity (AID 2283053). As to conditions: primary human foreskin fibroblasts; actives raise or lower the signal. The method, boiled down:
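Cells: human dermal foreskin fibroblasts. Exposure: 24 h post-dosing. Detection: IP-10 ELISA, with values expressed against DMSO controls and fitted in both directions.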

Molecules are shown by their SMILES. The source made the active and inactive calls. How the source made its calls: active means hit-call score of the fitted dose curve at least 0.9, where 1 is the maximum; inactive means score below 0.9.

Take `c1ccc(OP(Oc2ccccc2)Oc2ccccc2)cc1`: the outcome in assay [1], in assay [2], in assay [3], in [4], in assay [5] and in assay [6] was inactive. The result in [7], in [8], in [9], in assay [10], in [11] and in [12] was inactive. For the same compound, the result in assay [13], in assay [14], in [15], in [16], in assay [17] and in assay [18] was inactive. Further, the outcome in assay [19] was inactive.
For the compound `CCCCN(CCCC)N=O`, the result in assay [1], in [2], in [3], in [4], in assay [5] and in [6] was inactive. Also, the outcome in assay [7], in [8], in assay [9], in assay [10], in assay [11] and in [12] was inactive. Also, the outcome in [13], in [14], in assay [15], in assay [17], in [18] and in [19] was inactive.
For `N#Cc1cc([N+](=O)[O-])ccc1N`, the result in [1], in [2], in assay [3], in assay [4], in assay [5] and in assay [6] was inactive. Besides, the outcome in assay [7], in assay [8], in assay [9], in [10], in assay [11] and in assay [12] was inactive. Moreover, the outcome in assay [13], in assay [14], in [15], in [17], in [18] and in [19] was inactive.
Turning to `CCCCC(CC)COC(=O)c1c(Br)c(Br)c(Br)c(Br)c1C(=O)OCC(CC)CCCC` (stereo unspecified), the outcome in [1], in assay [2], in [3], in assay [4], in assay [5] and in assay [6] was inactive. Besides, the outcome in assay [7], in assay [8], in assay [9], in assay [11], in assay [12] and in assay [13] was inactive. Also, the result in assay [14], in assay [15], in assay [16], in assay [17], in assay [18] and in assay [19] was inactive. Moreover, the AC50 in [10] was 14700 nM (active).
Consider `COCCOCCO`, for which the result in [1], in [2], in assay [3], in assay [4], in assay [5] and in assay [6] was inactive. Besides, the result in [7], in assay [8], in assay [9], in assay [10], in assay [11] and in assay [12] was inactive. The outcome in assay [13], in assay [14], in assay [15], in [17], in assay [18] and in assay [19] was inactive.
In the case of `CCCN(CCC)c1c([N+](=O)[O-])cc(C(C)C)cc1[N+](=O)[O-]`, the result in [1], in [2], in assay [3], in assay [5], in [7] and in [9] was inactive. For the same compound, the outcome in assay [10], in assay [11], in assay [13], in [14], in assay [15] and in assay [18] was inactive. In addition, the AC50 is 20000 nM (active) in [6]; 31700 nM (active) in assay [8]; 20000 nM (active) in assay [12]; 20000 nM (active) in assay [20]; 20000 nM (active) in assay [17]; 13300 nM (active) in [19].
For `C=CC(=O)OCC(CC)(COC(=O)C=C)COC(=O)C=C`, the AC50 in assay [1] was 2110 nM (active); in assay [2], 5460 nM (active); in assay [3] it was 6300 nM (active); in [4], 1460 nM (active); in assay [5], 1980 nM (active); in assay [7], 2540 nM (active). Moreover, the AC50 was 2840 nM (active) in assay [8]; 2820 nM (active) in [9]; 624 nM (active) in assay [10]; 2210 nM (active) in [11]; 847 nM (active) in [13]; 1970 nM (active) in [14]. The AC50 in [15] was 1650 nM (active); in assay [17] it was 1590 nM (active); in assay [18] it was 3170 nM (active); in [19], 795 nM (active). The outcome in [6] and in assay [12] was inactive.
In the case of `[N-]=[N+]=[N-]`, the outcome in assay [1], in [2], in assay [3], in assay [4], in assay [5] and in assay [6] was inactive. The outcome in assay [7], in [8], in assay [9], in [10], in assay [11] and in [12] was inactive. Further, the result in assay [13], in [14], in [15], in assay [17], in [18] and in assay [19] was inactive.
